Drawing on PubChem BioAssay (NCATS), this text covers Potency for 20 compounds.

Records with an inconclusive call do not appear. Where a call stands in place of a potency, no number is given. Active and inactive are the calls of the source. Calls follow the shape of the dose curve; as a rule, active = well fitted inhibition curve with a large enough effect; inconclusive = small, poorly fitted or top-dose-only effect; inactive = flat fitted curve, though single readings scatter.
Potency is read from the fitted curve at half-maximal effect.

The subject of this experiment is CP194. Description: qHTS profiling for inhibitors of Plasmodium falciparum proliferation (AID 504749). Also: nearly all actives have a fitted effect of over 60% in size. Particulars: P. falciparum in erythrocytes, SYBR Green DNA, 72 h; series mostly up to 28.7 µM. In outline:
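P. falciparum-infected erythrocytes (0.3% parasitemia, 2.5% hematocrit final) were exposed to compounds for 72 h at 37 C in 5% CO2, then lysed with SYBR Green buffer overnight at room temperature; parasite DNA fluorescence was normalized to artemisinin and DMSO controls.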
(Quantitative high-throughput screening tests each substance at several concentrations.)
Take `COc1ccc(-c2cc(=S)ss2)cc1`: the Potency entry was “inactive”. For `CCCCCCCCCCCCCCCCCC(=O)O`, the Potency entry is “inactive”. For `CN1CCN(c2cc3c(nn2)Oc2ccccc2N3C)CC1`, the Potency result is “inactive”. Regarding `CC(=O)[C@]1(O)Cc2c(O)c3c(c(O)c2[C@@H](O[C@H]2C[C@H](N)[C@H](O)[C@H](C)O2)C1)C(=O)c1c(O)cccc1C3=O`, the Potency was 13.5 µM (active).

In the case of `Clc1ccccc1-c1nc(-c2ccncc2)no1`, the Potency result was “inactive”. Take `Cc1ccc(O)c(-n2nc3ccccc3n2)c1`: the Potency entry was “inactive”. On to `CCCCCC[C@@H](O)C/C=C\CCCCCCCC(=O)O`, for which the Potency entry was “inactive”. As for `Cc1cc(O)c2ccccc2c1O`, the Potency result was “inactive”. As for `Nc1ccc(C(=O)O)c(O)c1`, the Potency entry was “inactive”. As for `CCOc1ccc2nc(S(N)(=O)=O)sc2c1`, the Potency entry is “inactive”.

Consider `CCCCCCCCCCCC(=O)[O][Sn]([CH2]CCC)([CH2]CCC)[O]C(=O)CCCCCCCCCCC`, for which the Potency result was “inactive”. The same measure for `O=C(O)c1cc(O)c(O)c(O)c1`: “inactive”; for `Nc1cc(-c2ccncc2)c[nH]c1=O`: “inactive”.

As to `CCCCCCCCCCCCCCCC(=O)OC(C)C`, the Potency result was “inactive”. In the case of `O=C(O)COc1ccc(C(=O)c2cccs2)c(Cl)c1Cl`, the Potency result was “inactive”.

Turning to `O=C1CN(/N=C/c2ccc(-c3ccc([N+](=O)[O-])cc3)o2)C(=O)N1`, the Potency entry was “inactive”. Turning to `COc1cc(/C=C/C(=O)N2CCN(CC(=O)N3CCCC3)CC2)cc(OC)c1OC`, the Potency entry is “inactive”.

Consider `CCCC(=O)OC[C@@H](OC(=O)CCC)[C@@H](OC(=O)CCC)[C@H](Cn1c2nc(=O)[nH]c(=O)c-2nc2cc(C)c(C)cc21)OC(=O)CCC`, for which the Potency result was “inactive”. The same measure for `O=C(/C=C/c1ccccc1)NCCO`: “inactive”. Regarding `Cc1[nH]cnc1CN1CCc2c(c3ccccc3n2C)C1=O`, the Potency entry is “inactive”.
